Assay outcomes as filed in PubChem BioAssay.
Compounds with a hit are over-represented: about 11% of the library has one in this group of screens.
HPGD inh: blocks human HPGD enzyme activity. 150,000 tested, 4.3% active. Potency, µM, without a hit: at the top dose activity change, negative = inhibition, actives largely listed as inhibitors. purified HPGD, NADH fluorescence kinetic, PGE2 substrate. P15428. AID 894; further: potency means the concentration at half of the fitted maximal effect
Target sequence (P15428 whole entry, looked up): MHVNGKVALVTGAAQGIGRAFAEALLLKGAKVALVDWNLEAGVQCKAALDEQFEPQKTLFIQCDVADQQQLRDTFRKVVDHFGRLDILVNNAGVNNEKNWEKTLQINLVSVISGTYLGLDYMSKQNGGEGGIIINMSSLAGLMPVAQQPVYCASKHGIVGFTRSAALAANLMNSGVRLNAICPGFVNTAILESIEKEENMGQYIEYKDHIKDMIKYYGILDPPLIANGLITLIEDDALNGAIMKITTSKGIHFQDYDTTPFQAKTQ
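20 nM HPGD preincubated 15 min at room temperature with compound in 50 mM Tris-HCl pH 8, 0.01% Tween 20. Started with 1 mM NAD+ and 30 uM prostaglandin E2; NADH fluorescence (360/450 nm) read 5 times over 30-s intervals, last minus first.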
PNC assembly inh: perinucleolar compartment assembly inhibition | PC3M PTB-GFP, PNC prevalence imaging, 16 h; active compounds read low | activity change (PNC), negative = inhibition, % at 10 µM | 140,000 tested, 3.1% active | AID 2417;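 active means readout at or below -70, meaning at least 70% loss of cells showing the perinucleolar compartment, a nuclear body marking cancer cells; inconclusive means readout between -30 and a set limit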;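 further: plate controls were DMSO wells for no effect and camptothecin positive control wells for full effect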
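Read-out is percentage of cells bearing a perinucleolar compartment, from automated 20x imaging of fixed, Hoechst-stained PC3M PTB-GFP cells. Cells were seeded 4 h, then exposed 16 h to compound (23 nl of library stock) in duplicate plates.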
ALDH1A1 block: ALDH1A1 (human) enzyme inhibition | P00352 | Purified ALDH1A1, NADH fluorescence, propionaldehyde substrate | Potency, µM (series often up to 75.3 µM), inactives show at the highest dose activity, negative = inhibition, hits mostly inhibitors | 220,000 tested, 7.3% active;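 further: potency means the concentration at half of the fitted maximal effect; plate controls were no enzyme wells and a reference inhibitor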
* = called active by the depositor; ? = inconclusive; / = not tested or not shown; [ ] = dose if it differs, or a comment. Unless noted, the call rests on the fitted dose curve; in most records, active means well fitted inhibition curve with a large enough effect (not every such curve was filed as active); inconclusive means small, poorly fitted or top-dose-only effect, or another doubt; inactive means no such curve, though single readings can be large or run the other way. Unless noted, on the % scale 0 is the no-effect control and ±100 the full control effect.

SMILES | HPGD inh | PNC assembly inh | ALDH1A1 block
CC(C)(C)NC(=O)Cc1ccc(Cl)c(Cl)c1 | / | / | -2%
CCCOc1ccc(S(=O)(=O)N2CCOCC2)cc1[N+](=O)[O-] | / | / | 4%
Cc1ccc(N(CC(=O)NCCSc2nc3ccccc3s2)S(=O)(=O)c2ccccc2)c(C)c1 | -9% | ? | -8%
COC(=O)CCC(=O)NC(=S)Nc1cc(Cl)ccc1Cl | -25% | 20 | -7%
Cc1cccc(N)c1-c1c(C)cccc1N | / | / | 1%
Cc1c(C=O)c2ccccc2n1CC(=O)NCc1ccc2c(c1)OCO2 | / | / | -2%
Cc1ccc(NC(=O)CSCC(=O)N2c3ccccc3CCc3ccccc32)cc1 | -12% | 5 | 3.2µM*
CCOC(=O)c1c(N)sc(C(=O)N(CC)CC)c1C | / | / | 0%
Cc1ccc2cc3c(N)c4c(C)ccc(C)c4nc3nc2c1 | / | / | -3%
Cc1ccc(S(=O)(=O)NN2C(=O)/C(=C/c3cccn3C)SC2=S)cc1 | -26% | 39 | -4%
CCn1c(SCC(=O)c2ccc(Br)cc2)nnc1C(C)NC(=O)Cc1ccc(OC)cc1 (stereo not drawn) | -10% | 15 | 8%
CCCCC1=CC2=CC(=O)C(C)(OC(=O)CC)C(=O)C2=CN1CCc1ccccn1 (stereo not drawn) | -2% | / | 4%[13.5 µM]
COC(=O)C1=NN(N=O)C2(CC(=O)N(c3cc(C)cc(C)c3)C2=O)C1 (stereo not drawn) | 32µM* | ? | 8.9µM*
O=C(c1ccc(COc2ccccc2Br)o1)N1CCCCCC1 | 14µM* | 26 | 16µM*
O=C(CSc1ccc(Cl)cc1)Nn1cnnc1 | -11% | -11 | 7%
C/C(=N\NC(=O)Cn1nnc2ccccc21)c1ccco1 | / | / | 8%
C=C[C@]1(C)C[C@H](OC(=O)CO)[C@]2(C)C3C(=O)CC[C@]3(CC[C@H]2C)[C@H](C)[C@H]1O (stereo partly drawn) | -5% | / | -3%[13.5 µM]
Fc1cccc(NC(=S)NNc2c3ccccc3nc3ccccc23)c1 | / | / | 3.2µM*
CC[C@H](C)[C@H](NC(=O)[C@H](C)NC(=O)[C@H](CC(N)=O)NC(=O)[C@H](CCCCN)NC(=O)[C@H](Cc1ccccc1)NC(=O)[C@H](CC(C)C)NC(=O)[C@@H](NC(=O)[C@@H](NC(=O)[C@H](CC(C)C)NC(=O)[C@@H]1CCCN1C(=O)[C@@H](NC(=O)[C@H](CCC(N)=O)NC(=O)[C@H](CO)NC(=O)[C@H](CCCCN)NC(=O)[C@H](CCC(=O)O)NC(=O)[C@H](CO)NC(=O)[C@@H](NC(=O)[C@H](CCSC)NC(=O)[C@H](Cc1ccccc1)NC(=O)CNC(=O)CNC(=O)[C@@H](N)Cc1ccc(O)cc1)[C@@H](C)O)[C@@H](C)O)C(C)C)[C@@H](C)O)C(=O)N[C@H](C(=O)N[C@@H](CCCCN)C(=O)N[C@@H](CC(N)=O)C(=O)N[C@@H](C)C(=O)N[C@@H](Cc1ccc(O)cc1)C(=O)N[C@@H](CCCCN)C(=O)N[C@@H](CCCCN)C(=O)NCC(=O)N[C@@H](CCC(=O)O)C(=O)O)[C@@H](C)CC | / | / | 3%
CS(=O)(=O)N1CCC2(CC1)CN(C(=O)Nc1cccc(C#N)c1)C2 | ? | / | -1%
O=C(N(c1ccccn1)c1ccccn1)C12CC3CC(CC(C3)C1)C2 | / | / | 8%
O=C(O)COc1ccc(Oc2ccccc2)cc1 | -14% | ? | -4%
CCCCn1nnnc1NCc1cccnc1 | -14% | 9 | 10%
CN(C)c1ccc(C=C2C(=O)OC(C)(C(C)(C)C)OC2=O)cc1 (stereo not drawn) | 10µM* | -8 | 0.4µM*
COc1cccc(-c2noc(-c3ccc(Br)o3)n2)c1 | / | / | 7%
SMILES | HPGD inh | PNC assembly inh | ALDH1A1 block
NC1=NC(=O)/C(=C/c2cn(CCC(=O)O)nc2-c2ccc(F)cc2)S1 | 25µM* | 18 | -15%
CCOc1ccc(Br)cc1S(=O)(=O)Nc1ccc(C(=O)Nc2ccccc2OC)cc1 | -29% | ? | 16µM*
CS(=O)(=O)c1ccc(N)cc1 | 3% | -88* | -1%
O=C(Nc1ccccc1Cl)ON=C1c2ccccc2-c2ccccc21 | -30% | 28 | ?
O=C(O)c1ccccc1-c1ccccc1C(=O)c1ccccc1 | -10% | / | -9%[13.5 µM]
COc1ccc(C)cc1NC(=O)C(OC(=O)CNC(=O)c1cc(C)cc(C)c1)c1ccccc1 (stereo not drawn) | -3% | ? | ?
Cc1cc2cc(CNC(=S)Nc3ccc(OC(F)(F)F)cc3)ccc2[nH]1 | -8% | 14 | -1%
CCc1nnc(NS(=O)(=O)c2ccc(NC(=O)/C=C/c3ccc(OC)cc3OC)cc2)s1 | ? | -6 | ?
COC(=O)CN1C(=O)CC(C)(C)Sc2ccccc21 | -1% | 36 | 11%
CCN=C1SC(C(=O)Nc2cccc(C(=O)O)c2)CC(=O)N1CC (stereo not drawn) | -12% | 38 | 7%
Cc1ccc(NC(=S)N2CCC(c3ccc(C)cc3)C2)cc1 (stereo not drawn) | / | / | 28µM*
O=S(=O)(NC1CC1)c1ccc(S(=O)(=O)N(Cc2ccccn2)C2CCCC2)cc1 | -11% | 1 | 2%
CC1=Nn2c(nnc2-c2cc(-c3ccccc3)n[nH]2)SC1 | -8% | ? | -7%
CCCNC(=O)NC(=O)CN1C(=O)NC(C)(c2ccc(C)cc2)C1=O (stereo not drawn) | -14% | 19 | 0%
Cc1ccccc1NC(=O)Cn1cnc2c(oc3nc4c(cc32)COC(C)(C)C4)c1=O | -10% | 21 | 22µM*
CC(C)=CCC/C(C)=C/C=O | -11% | / | ?
Cc1ccc2cccnc2c1NC(=S)NC(=O)c1ccccc1 | -20% | -30 | 28µM*
CC(C)Nc1c([N+](=O)[O-])c(=O)oc2ccccc12 | / | / | 3%
Cc1nc2c3ccccc3nc(SCC(=O)c3ccc(Cl)cc3)n2n1 | -8% | 5 | 0%
CC(C)CC(=O)N1CCN(Cc2ccccc2[N+](=O)[O-])CC1 | / | / | 0.089µM*
Cc1ccc(S(=O)(=O)N2CCN(C(=O)c3cccs3)CC2)c(C)c1 | / | / | 2%
O=[N+]([O-])c1cc(-c2nnc(Nc3ccccc3)c3ccccc23)ccc1N1CCOCC1 | 14µM* | -28 | ?
Cc1onc(-c2ccccc2)c1C(=O)Nc1cccnc1 | -8% | ? | ?
COc1ccc(N=CC2=C(O)CCCC2=O)cc1 | -20% | ? | ?
O=S(=O)(c1cccc(F)c1)N1CCN(C(=S)NCc2ccccc2)CC1 | / | / | 14µM*
SMILES | HPGD inh | PNC assembly inh | ALDH1A1 block
CN(C)/C=C1\NC(=S)N(c2ccc(Cl)cc2)C1=O | / | / | 20µM*
Cc1ccc(NC(=O)c2cnccn2)cc1 | / | / | -2%
CCCCC[C@H](O)/C=C/C1=C(CCCCCCC(=O)O)C(=O)CC1 | -8% | -115* | 0%
CC(C)(C)NC(=O)COC(=O)c1cc(S(=O)(=O)N2CCCCC2)ccc1N1CCOCC1 | -9% | -6 | 0%
CCOC(=O)c1c(C)[nH]c(C(=O)NCc2ccco2)c1C | / | / | 0%
Cc1cc2c(N3CCCCC3C)ncnc2s1 (stereo not drawn) | -9% | ? | 2%
O=C(Oc1cccc2c(OC(=O)N3CCCC3)cccc12)N1CCCC1 | -26% | -100* | ?
COc1cc(C(=O)ON=C2C=C(C)C(=O)C(C)=C2)cc(OC)c1OC | -15% | -16 | -3%
CCC(C)(C)NC(=O)C(Sc1ccccc1)c1ccccc1 (stereo not drawn) | / | / | 5%
Cc1ccc(C(=O)n2c(=S)nc3ccccn32)cc1 | 32µM* | -21 | 22µM*
O=[N+]([O-])c1ccc2[nH]nc(-c3ccccc3)c2c1 | 14µM* | 16 | 2%
CCc1ccc(NC(=O)Cn2nc(C(F)(F)F)c3c2CCC3)cc1 | -17% | 76 | 6%
NS(=O)(=O)c1ccc(CCNCC(=O)NC2CC2)cc1 | / | / | -5%
